PubChem BioAssay
“And” between values parts separate entries of the source, which are not always exact repeats. Identical values can stand only once. The source made the active and inactive calls.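 The calls were made as follows, unless noted: active = inhibition at or above 50% relative to wild type and mutant plate controls; inactive = inhibition below 50%.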

Key:
[1] = inhibitors of TNFa-induced NFkB p65 translocation, primary screen, imaging, HUVEC, MLSMR starter and 10KST1 sets (AID 438;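 active = inhibition above 20% together with a positive visual image hit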;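 also: compound added about 3h40 before a 20 min TNFalpha stimulation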;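 as to inhibition: signal is the nuclear over cytoplasmic p65 intensity ratio per well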); settings: HUVEC TNFa-induced p65 nuclear translocation; cell count: measured here: nuclei count (cytotoxicity indicator), at 2.08 µM unless noted; inhibition: at 2 µM, stronger effect = higher value unless noted
[2] = inhibitors of mutant huntingtin aggregation, primary screen, imaging, exon1htt(103Q)mCFP cells, high-content imaging (AID 483;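 active = visual image review flags a hit and inhibition of aggregation exceeds 20%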;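 also: compound exposure lasted 3 days before fixation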;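 as to nuclei count: percent of the per-plate median nuclei count of sample wells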); settings: exon1htt(103Q)mCFP cell line, aggregate imaging, at 2 µM; inhibition of aggregation: stronger effect = higher value; nuclei count: measured here: cell count, toxicity
[3] = inhibitors of E-selectin induction by TNFa, primary screen, imaging, HUVEC, immunofluorescence, MLSMR starter and 10KST1 sets (AID 487;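 active = visually confirmed hit in the image check and inhibition above 20%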;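 as to inhibition: signal is fraction of cell area covered by stained E-selectin grains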;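 as to nuclei count: 100% = median nuclei count of all wells on the same plate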); settings: HUVEC TNFalpha-induced E-selectin immunofluorescence imaging, at 2 µM; inhibition: stronger effect = higher value; nuclei count: measured here: cell number, toxicity
[4] = DUSP6 inhibitors restoring Erk phosphorylation by chemical complementation, primary imaging in DUSP6-transfected HeLa (AID 609;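 active = compounds giving at least 50% inhibition in the cell-based MKP-3 phosphatase rescue imaging test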;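 as to inhibition: phospho-Erk level distribution per well compared with pooled transfected vehicle control wells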); settings: HeLa MKP-3 transfected, phospho-Erk imaging KS statistic, at 10 µM
[5] = molecular target: Dual specificity protein phosphatase 6 (Homo sapiens) (UniProt Q16828); assay: as above; settings: HeLa MKP-3 transfected, phospho-Erk imaging KS statistic, at 10 µM, stronger effect = higher value
[6] = molecular target: Voltage-gated potassium channel subunit beta-2 (Rattus norvegicus) (UniProt P62483); assay: KvBeta enzyme negative modulators, primary screen, biochemical, NADPH fluorescence (AID 622;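 active = fluorescence slope higher than the sample average by over 3 SD, cut at about -0.22 in these data, passing the limit was not always enough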;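 also: slope of raw intensity against log time taken from 70 to 1610 s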); settings: recombinant KvBeta, 4-cyanobenzaldehyde reduction, at 10 µM, stronger effect = higher value
[7] = molecular target: Voltage-gated potassium channel subunit beta-2 (Rattus norvegicus) (UniProt P62483); assay: KvBeta positive modulators, primary screen, biochemical, NADPH fluorescence (AID 623;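 active = NADPH fluorescence slope more negative than the mean of all samples by about 3 SD, 99.7% confidence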;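 also: fluorescence intensity change per second fitted from 20 to 320 s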); settings: Recombinant KvBeta, NADPH fluorescence decrease slope, 10 min; at 10 µM; stronger effect = lower value
[8] = molecular target: Alpha-2C adrenergic receptor (Homo sapiens) (UniProt P18825); assay: modulators of alpha2C/GIRK thallium flux, primary screen, cell-based, HEK293 alpha2C/GIRK1/2 (AID 624;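 active = fluorescence slope after compound addition differing from the mean of all screened samples at 99.7% confidence, in either direction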;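 also: slope of fluorescence ratio to pre-addition baseline per second over 15 to 24 s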); settings: thallium flux BTC fluorescence, at 10 µM, actives lie on both sides
[9] = inhibitors of larval lipid processing in zebrafish, primary screen, whole organism, PED6 fluorescence, gall bladder and intestine (AID 686;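 active = a full or partial loss of lipid-probe fluorescence in the fish gall bladder, intestine or both, judged by eye; inactive = no fluorescence loss, or compound toxic to the fish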;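 also: larvae 5 to 7 days old with five fish per well; signal comes from phospholipase A2 cleavage of quenched PED6 carried via bile; overnight exposure to compound and PED6 before scoring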); settings: Zebrafish larvae PED6 lipid processing, fluorescence scoring
[10] = inhibitors of Chlamydomonas gravitaxis, primary screen, whole organism, Chlamydomonas reinhardtii, WT vs cilia-less mutant, absorbance, 96-well (AID 463189); settings: OD600 absorbance, 2 days, at 10 µM, stronger effect = higher value;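 also: 0% = wild type cc124 cells in DMSO and 100% = ciliumless bld1 mutant cells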
[11] = inhibitors of Sendai virus-induced IRF3 signaling, primary screen, TLR/RLR signaling modifier project, cell-based, Sendai virus stimulus, luciferase, 10K MLSCN set (AID 602276;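 active = inhibition at or above 50% at 10 µM; inactive = inhibition below 50%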;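 also: firefly luciferase from ISG56 promoter only with Renilla not read in this screen; 0% = Sendai virus plus DMSO and 100% = medium plus DMSO without virus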); settings: HEK293 RL24 IRF3 luciferase reporter, at 10 µM, stronger effect = higher value
[12] = inhibitors of poly I:C-induced TLR3 signaling, primary screen, cell-based, poly I:C stimulus, luciferase, 10K MLSCN set (AID 602277;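 active = inhibition of the reporter signal at or above 50%; inactive = inhibition below 50%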); settings: HEK293-TLR3 RL24 IRF3 luciferase reporter, at 10 µM, stronger effect = higher value
[13] = measured here: cell density z-score
[14] = measured here: nuclear c-Myc green intensity z-score
[15] = measured here: nuclear pErk red intensity z-score, stronger effect = higher value

Sequence of Dual specificity protein phosphatase 6 (Homo sapiens) (Q16828 whole entry, looked up): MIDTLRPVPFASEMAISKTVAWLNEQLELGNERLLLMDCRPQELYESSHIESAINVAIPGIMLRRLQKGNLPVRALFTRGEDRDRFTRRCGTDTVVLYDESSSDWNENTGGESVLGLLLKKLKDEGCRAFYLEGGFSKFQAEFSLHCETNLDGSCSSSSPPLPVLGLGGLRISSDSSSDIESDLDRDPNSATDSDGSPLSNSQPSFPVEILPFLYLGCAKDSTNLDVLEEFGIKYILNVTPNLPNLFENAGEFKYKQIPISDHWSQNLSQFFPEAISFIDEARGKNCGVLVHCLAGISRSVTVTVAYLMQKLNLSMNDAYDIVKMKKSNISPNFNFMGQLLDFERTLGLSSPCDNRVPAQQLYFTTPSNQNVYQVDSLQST
Sequence of Alpha-2C adrenergic receptor (Homo sapiens) (P18825 whole entry, looked up): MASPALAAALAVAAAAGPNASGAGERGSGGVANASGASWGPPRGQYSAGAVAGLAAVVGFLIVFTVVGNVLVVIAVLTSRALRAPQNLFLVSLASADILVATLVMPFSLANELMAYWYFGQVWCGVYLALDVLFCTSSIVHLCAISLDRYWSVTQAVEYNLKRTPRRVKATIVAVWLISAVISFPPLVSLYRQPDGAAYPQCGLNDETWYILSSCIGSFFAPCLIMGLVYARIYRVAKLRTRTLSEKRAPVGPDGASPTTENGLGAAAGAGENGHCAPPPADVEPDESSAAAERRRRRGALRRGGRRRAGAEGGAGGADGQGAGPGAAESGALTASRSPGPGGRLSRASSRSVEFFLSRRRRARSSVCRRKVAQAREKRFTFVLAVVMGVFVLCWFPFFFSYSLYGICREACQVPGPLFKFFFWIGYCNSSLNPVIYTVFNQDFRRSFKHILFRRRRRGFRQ
Sequence of Voltage-gated potassium channel subunit beta-2 (Rattus norvegicus) (P62483 whole entry, looked up): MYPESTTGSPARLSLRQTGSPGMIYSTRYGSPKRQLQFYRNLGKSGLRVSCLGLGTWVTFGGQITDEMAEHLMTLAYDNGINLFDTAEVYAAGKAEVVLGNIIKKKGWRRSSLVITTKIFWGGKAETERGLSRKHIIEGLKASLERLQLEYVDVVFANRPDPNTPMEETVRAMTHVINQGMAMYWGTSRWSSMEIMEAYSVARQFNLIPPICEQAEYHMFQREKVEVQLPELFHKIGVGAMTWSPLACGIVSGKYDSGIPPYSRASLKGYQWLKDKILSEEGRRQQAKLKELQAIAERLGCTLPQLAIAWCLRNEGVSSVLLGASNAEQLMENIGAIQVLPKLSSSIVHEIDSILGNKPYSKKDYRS

Compound	cell count [1]	inhibition [1]	inhibition of aggregation [2]	nuclei count [2] [%]	inhibition [3]	nuclei count [3] [%]	z-score [4, 13]	z-score [4, 14]	z-score [4, 15]	inhibition [5]	fluorescence slope [6]	NADPH fluorescence slope [7]	slope [8]	outcome [9]	inhibition [10]	inhibition [11]	inhibition [12]	z-score ([4]; measured here: cell density z-score, cells stimulated with TPA for 15 min)	z-score ([4]; measured here: nuclear c-Myc green intensity z-score, cells stimulated with TPA for 15 min)	z-score ([4]; measured here: nuclear pErk red intensity z-score, stronger effect = higher value, cells stimulated with TPA for 15 min)
CN(C)[C@@H]1C(=O)C(C(N)=O)=C(O)[C@@]2(O)C(=O)C3=C(O)c4c(O)ccc(Cl)c4[C@@](C)(O)C3C[C@@H]12 (some centres undefined)	634	-1.6% (inactive)	76.3% (active)	102	-43.7% (inactive)	123	-1.02	0.954	-0.997	21.2% (inactive)	-0.468 (inactive)	-6.5e-07 (inactive)	0.00588 (inactive)	inactive	51.9% (active)	23% (inactive)	44.9% (inactive)	–	–	–
CC(C)N(CCC(C(N)=O)(c1ccccc1)c1ccccn1)C(C)C (centres undefined)	539	-8.5% (inactive)	-2.7% (inactive)	104	-22.4% (inactive)	106	-0.772	0.954	0.768	9.37% (inactive)	-0.515 (inactive)	-7.6e-05 (inactive)	0.00456 (inactive)	inactive	1.35% (inactive) and 4.32% (inactive) and 26.6% (inactive)	6.44% (inactive)	34% (inactive)	–	–	–
Cn1c(O)c(C=NC2CCN(Cc3ccccc3)CC2)c(=O)n(C)c1=O	440	1% (inactive)	–	–	-22.6% (inactive)	136	0.0201	1.2	0.0643	4.25% (inactive)	-0.401 (inactive)	-1.9e-05 (inactive)	0.00599 (inactive)	inactive	0.967% (inactive)	–	–	–	–	–
COc1ccc(OC)c([C@@H](O)[C@H](C)NC(C)(C)C)c1	671	-4.8% (inactive)	-2.8% (inactive)	95.5	-81.3% (inactive)	138	0.193	0.685	0.252	23.2% (inactive)	-0.517 (inactive)	-5.7e-05 (inactive)	0.00439 (inactive)	inactive	17.4% (inactive)	2.13% (inactive)	33.4% (inactive)	–	–	–
CNCC(O)c1ccc(O)cc1 (centres undefined)	624	3.3% (inactive)	4.2% (inactive)	102	-43.9% (inactive)	118	-0.968	-0.213	1.33	-0.828% (inactive)	-0.493 (inactive)	1.3e-05 (inactive)	0.00558 (inactive)	inactive	-0.226% (inactive) and -8.32% (inactive)	14.9% (inactive)	28.2% (inactive)	–	–	–
C[N+]1(C)[C@@H]2CC(OC(=O)[C@H](CO)c3ccccc3)C[C@H]1[C@@H]1O[C@@H]12 (some centres undefined)	542	-16.3% (inactive)	19% (inactive)	107	-56.7% (inactive)	129	-0.698	-0.0087	-0.0821	-0.493% (inactive)	-0.433 (inactive)	2.1e-05 (inactive)	0.0054 (inactive)	inactive	9.4% (inactive)	-2.08% (inactive)	22.3% (inactive)	–	–	–
CC[C@@H](CO)NC(=O)[C@@H]1C=C2c3cccc4c3c(cn4C)C[C@H]2N(C)C1	540	-4.2% (inactive)	-7.9% (inactive)	89.4	-32.5% (inactive)	113	0.785	-0.624	-1.05	5.79% (inactive)	-0.107 (active)	-2e-06 (inactive)	0.0047 (inactive)	inactive	5.16% (inactive) and -19.2% (inactive)	18% (inactive)	38% (inactive)	–	–	–
CN1CCC(OC(=O)C2c3ccccc3Oc3ccccc32)CC1	593	-3.3% (inactive)	-33.4% (inactive)	104	-38.4% (inactive)	143	-1.82	0.811	-0.439	-3.5% (inactive)	-0.316 (inactive)	1.2e-05 (inactive)	0.0042 (inactive)	inactive	11.4% (inactive)	7.89% (inactive)	12.3% (inactive)	–	–	–
Clc1ccc(COC(Cn2ccnc2)c2ccc(Cl)cc2Cl)c(Cl)c1 (centres undefined)	692	-0.4% [at 2 µM, stronger effect = higher value, 0% TNFa-plus-vehicle, 100% no-TNFa wells] (inactive)	–	–	-73.1% (inactive)	144	–	–	–	31.1% [cells stimulated with TPA for 15 min] (inactive)	-0.515 (inactive)	-3.4e-05 (inactive)	0.00694 (inactive)	inactive; toxic [screened at 20 µM (by protocol)]	36.1% (inactive)	15.4% (inactive)	32.2% (inactive)	-0.0883	1.51	-0.416
CC(C)(C)OC(=O)c1c(N)n(Cc2ccco2)c2nc3ccccc3nc12	394	-12.8% (inactive)	-3.4% (inactive)	81	-57.4% (inactive)	127	0.353	-0.801	-1.16	13.4% (inactive)	-0.293 (inactive)	5.9e-05 (inactive)	0.00636 (inactive)	inactive	19.2% (inactive)	6.73% (inactive)	-1.48% (inactive)	–	–	–
